According to PubChem BioAssay (Tox21):
Values joined by “and” are separate entries in the source; they are usually repeats but may differ in a detail not shown here. Equal values may be shown once. Results filed as inconclusive are left out. Where a structure was tested more than once in an assay, its records may differ in their call. Active and inactive are the calls of the source. Calls follow the shape of the dose curve; as a rule, active = well fitted inhibition curve with a large enough effect in the repeat runs; inconclusive = weak or mixed curves; inactive = no such curve, though single readings can be large or run the other way.

Target: Cytochrome P450 1A2 (Homo sapiens) (UniProt P05177)
Sequence (P05177 whole entry, looked up): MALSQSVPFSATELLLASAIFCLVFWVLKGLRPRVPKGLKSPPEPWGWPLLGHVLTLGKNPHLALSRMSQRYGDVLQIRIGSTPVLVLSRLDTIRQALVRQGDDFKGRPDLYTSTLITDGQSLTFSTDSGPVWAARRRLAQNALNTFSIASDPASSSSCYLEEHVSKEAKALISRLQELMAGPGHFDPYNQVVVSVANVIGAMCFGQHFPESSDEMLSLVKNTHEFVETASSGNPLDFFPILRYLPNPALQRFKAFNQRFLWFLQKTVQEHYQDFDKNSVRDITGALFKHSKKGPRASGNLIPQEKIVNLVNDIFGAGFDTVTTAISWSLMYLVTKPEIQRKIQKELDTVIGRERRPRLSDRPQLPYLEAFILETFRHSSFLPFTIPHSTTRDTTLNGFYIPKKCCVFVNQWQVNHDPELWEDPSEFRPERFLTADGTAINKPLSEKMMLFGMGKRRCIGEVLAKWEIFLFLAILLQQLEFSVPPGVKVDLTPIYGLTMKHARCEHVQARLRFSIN
Assay: Cytochrome P450 Family 1 Subfamily A Member 2 (CYP1A2) small molecule antagonists: luciferase reporter qHTS assay (AID 1671199); also: nearly all actives have a fitted effect of over 50% in size
Conditions: P450-Glo CYP1A2 enzyme, luciferin luminescence, 1 h; series mostly up to 115 µM; activity change, negative = inhibition: at the top concentration
Excerpt: National Center for Advancing Translational Sciences [NCATS]
U.S. Environmental Protection Agency [EPA]
National Institutes of Environmental Health Sciences [NIEHS]
National Toxicology Program [NTP]
U.S. Food and Drug Administration [FDA]
Cytochrome P450 (CYP) enzymes are membrane-bound hemeproteins that play a key role in metabolism of drugs and xenobiotics. Evaluation of the effect of chemicals on CYP isozymes is useful to minimize the adverse drug reactions and toxicities in drug development process. Tox21 chemicals were tested for their effect on CYP enzyme activities by using P450-Glo (TM) screening systems (Promega Corporation, Madison, WI). These systems provide a luminescent method containing proluciferin substrates and are converted to luciferin products by CYP isozymes. The luciferin products formed are detected with a luciferin detection reagent, and the amount of light produced is proportional to CYP activity. P450-Glo (TM) CYP1A2 screening system (Catalog. No. V9770) was used to detect the compounds that interfere in CYP1A2 activity. The positive control compound used for CYP1A2 assay is furafylline (Sigma-Aldrich, St. Louis, MO).
Tox21 Assay Protocol Summary:
Two ul of enzyme-substrate mix was dispensed into medium binding white/solid 1536-well plates (Greiner Bio-One North America Inc., Monroe, NC) using a BioRaptr Flying Reagent Dispenser (FRD, Beckman Coulter, Brea, CA). Compounds dissolved in DMSO and positive control (furafyllline) were transferred to the assay plates at 23 nl using a Pintool station (Wako, San Diego, CA). The assay plates were incubated at room temperature for 10 min. Then 2 ul of NADPH regeneration solution was added to each well of the assay plates using an FRD and incubated at room temperature for 1 h. The reaction was stopped by adding 4 ul of detection reagent using an FRD and after 20 min incubation at room temperature the luminescence signal was measured using a ViewLux plate reader (Perkin Elmer, Shelton, CT). Data were expressed as relative luminescence units.
% is scaled to controls: 0 for no effect and ±100 for the full control effect; potency is read from the fitted curve at half-maximal effect.

Compound	Potency	activity change, negative = inhibition
CCO[Si](CCCN)(OCC)OCC	inactive	
CN1C(=O)CC[C@H]1c1cccnc1		9.09% [at 53 µM] (inactive)
C=Cc1ccc(C)cc1	inactive	
CCNc1ccccc1	32.3 µM (active) and inactive	
CC1(C)CC(N)CC(C)(CN)C1 (stereo not given)		-15.5% (inactive)
c1ccc2c(c1)Cc1ccccc1-2	25.6 µM (active) and 7.96 µM (active)	
CCOC(=O)n1ccn(C)c1=S	39.9 µM (active) and inactive	
CCCCCCCO	inactive	
CCCCCCCCCCCCCCCC(=O)OC(C)C		-9.25% [at 53 µM] (inactive)
CC(=O)OC1CC(C)OC(C)O1 (stereo not given)	inactive	
CC(=O)c1ccc(O)cc1		-28% (inactive)
C=CCCCCCCCCC(=O)O	inactive	
CCCCCCCCCCCC(=O)OC	inactive	
NC(=S)NNC(N)=S		-8.99% (inactive)
CC1(C)NC(=O)NC1=O	35.8 µM (active)	
CC(=O)Oc1ccc(C)cc1		-13.5% [at 53 µM] (inactive)
CC1(C)OC[C@@H]2O[C@@]3(C(=O)O)OC(C)(C)O[C@H]3[C@@H]2O1	inactive	
CCNC(=S)NCC	44.8 µM (active)	
COC(=O)CCCC(=O)OC	inactive	
CC1(C)S[C@@H]2[C@H](NC(=O)COc3ccccc3)C(=O)N2[C@H]1C(=O)O		-23.2% (inactive)

Compound	Potency	activity change, negative = inhibition
CCNc1cccc(C)c1		-15.8% (inactive)
CC(=O)OCc1ccco1	inactive	
C=CC(C)CCCC(C)(C)O (stereo not given)	39.8 µM (active)	
O=C(O)Cn1c(=O)n(Cc2ccc(Br)cc2F)c(=O)c2ccc(Cl)cc21	79.6 µM (active) and inactive	
CNC(=S)N(C)C		-8.36% (inactive)
O=C(O)c1ccc(S(=O)(=O)N(Cl)Cl)cc1	inactive	
O=C1c2ccccc2CCc2ccccc21	1.45 µM (active) and 1.62 µM (active)	
CC(C)=CCl		-20.7% (inactive)
CN(C)c1ccc(O)c2c1C[C@H]1C[C@H]3[C@H](N(C)C)C(=O)C(C(N)=O)=C(O)[C@@]3(O)C(=O)C1=C2O	inactive	
CCCCCCCC=O	inactive	
CCCCCCO		-17.8% (inactive)
CSc1ccc(Cl)cc1	inactive	
NCCCCCCN		-17% (inactive)
O=C(O)/C=C/C(=O)O	inactive	
CC(C)CC(=O)CC(C)CC(C)C (stereo not given)	inactive	
CC(C)(C#N)c1cc(Cn2cncn2)cc(C(C)(C)C#N)c1	9.75 µM (active) and 15.5 µM (active)	
CC(=O)OCc1ccccc1	inactive	
OC1C(O)C(O)C(O)C(O)C1O (stereo not given)	inactive	
C=CCc1ccc(OC)c(OC)c1	18 µM (active) and 22.4 µM (active)	
CC(=O)CCC=C(C)C		-19.1% (inactive)
